About 83,000 compounds went through this panel and 20% of them were active in at least one assay; those are over-represented in the sample as a whole.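 The endpoint reported here, percent growth, reads 100 for growth as untreated, 0 for no net growth and -100 for all cells dead.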 Active and inactive are the calls of the source. The calls were made as follows: active = growth percent below 10; inactive = the rest.
Experiments:
Assay in all cases: NCI-60 one-dose screen, 48 h (100 = growth as untreated, 0 = no growth, -100 = all killed)
Details in all cases: 10 µM unless noted
SK-MEL-2 melanoma = system: SK-MEL-2 melanoma
SN12C renal = system: SN12C renal
UO-31 renal = system: UO-31 renal
TK-10 renal = system: TK-10 renal
ACHN renal = system: ACHN renal
CAKI-1 renal = system: CAKI-1 renal
A498 renal = system: A498 renal
CCRF-CEM leukemia = system: CCRF-CEM leukemia
MOLT-4 leukemia = system: MOLT-4 leukemia
EKVX NSCLC = system: EKVX NSCLC

Row | SMILES | growth (SK-MEL-2 melanoma) | growth (SN12C renal) | growth (UO-31 renal) | growth (TK-10 renal) | growth (ACHN renal) | growth (CAKI-1 renal) | growth (A498 renal) | growth (CCRF-CEM leukemia) | growth (MOLT-4 leukemia) | growth (EKVX NSCLC)
1 | COc1ccc2[nH]cc(-c3noc(C(=O)c4cn(C)c5ccc(F)cc45)n3)c2c1 | 94.7% (inactive) | 93% (inactive) | 67.9% (inactive) | 113% (inactive) | 88.4% (inactive) | 81.5% (inactive) | 95.8% (inactive) | 99.2% (inactive) | 95.4% (inactive) | –
2 | CN(C)c1ccc(N=Nc2ccc(Br)cn2)c(O)c1 | 18.8% (inactive) | 12.3% (inactive) | 3.75% (active) | 33.9% (inactive) | 7.81% (active) | – | 53.9% (inactive) | -0.72% (active) | 1.73% (active) | –
3 | CN(C)CCCNc1c2ccccc2nc2ccccc12 | 99.9% (inactive) | 95.8% (inactive) | 103% (inactive) | 81.6% (inactive) | 100% (inactive) | 106% (inactive) | 102% (inactive) | 86.9% (inactive) | 83.3% (inactive) | –
4 | COc1ccc(Nc2nc(SC)nc(-c3cccc([N+](=O)[O-])c3)c2C#N)cc1 | 94.9% (inactive) | 64.5% (inactive) | 17.7% (inactive) | 84% (inactive) | 16.9% (inactive) | – | 57.8% (inactive) | 114% (inactive) | 99.8% (inactive) | –
5 | Cc1cc(N2CCN(c3ccnc4cc(Cl)ccc34)CC2)nc(NC2CCCCC2)n1 | 33.1% (inactive) | 47.2% (inactive) | 6.25% (active) | 48.8% (inactive) | 40.6% (inactive) | 37.7% (inactive) | -2.63% (active) | 1.71% (active) | -14.9% (active) | –
6 | COCCNc1ccc2c3c(cccc13)C(=O)N(CCN(C)C)C2=O | -12.6% (active) | 24.7% (inactive) | 10.6% (inactive) | 20.5% (inactive) | 11.9% (inactive) | -21.4% (active) | 26.5% (inactive) | 8.36% (active) | -6.43% (active) | –
7 | O=C1c2ccccc2C(=O)c2c(N=Nc3[nH]c(=S)[nH]c3O)cccc21 | 24.4% (inactive) | 35.3% (inactive) | 26.9% (inactive) | 54.1% (inactive) | 41.4% (inactive) | 20.6% (inactive) | -6.1% (active) | 14.1% (inactive) | 16% (inactive) | –
8 | COc1ccc2cc(-c3nn(-c4ccc(C(=O)O)cc4)cc3CO)ccc2c1 | 83.2% (inactive) | 106% (inactive) | 86.6% (inactive) | 104% (inactive) | 104% (inactive) | – | 94.5% (inactive) | 102% (inactive) | 84.7% (inactive) | –
9 | CS(=O)(=O)c1ccc(-n2nc(-c3ccc(Br)cc3)c3ccccc3c2=O)cc1 | 107% (inactive) | 102% (inactive) | 67.9% (inactive) | 105% (inactive) | 95.9% (inactive) | 98.7% (inactive) | 81.3% (inactive) | 97.1% (inactive) | 94% (inactive) | –
10 | O=C(COc1ccc(-c2nc3cc(Cl)c(Cl)cc3[nH]2)cc1)N=Nc1c(O)[nH]c2ccccc12 | 14.6% (inactive) | -27.1% (active) | 99.7% (inactive) | 22.8% (inactive) | 25.6% (inactive) | 38.5% (inactive) | -1.56% (active) | 16.1% (inactive) | 27% (inactive) | –
11 | C=C(C)C1CC(O)C2(C)CCCC3C2C1CC(C)C3(C)CC/C(C)=C/C(O)C1CCC(=O)c2c(OC)cc(OC)cc21 (stereo not drawn) | 65.8% (inactive) | 59.2% (inactive) | 47.6% (inactive) | 55.6% (inactive) | 41.1% (inactive) | – | 9.01% (active) | 25.7% (inactive) | 21.7% (inactive) | –
12 | CC(=O)O[C@H]1[C@@H]2OC(=O)C(CSc3ccccc3)[C@@H]2C[C@H]2O[C@]2(C)CC/C=C(\C)CCC[C@@H]1C (stereo partly drawn) | 35.6% (inactive) | 31.6% (inactive) | 11.7% (inactive) | -5.98% (active) | 33.5% (inactive) | 2.92% (active) | 116% (inactive) | 52.4% (inactive) | 22.7% (inactive) | –
13 | C=C(C)[C@@H]1CC[C@]2(C(=O)OC)CC[C@]3(C)[C@H](CC[C@@H]4[C@@]5(C)C/C(=C/c6ccc(OC)cc6)C(=O)C(C)(C)[C@@H]5CC[C@]43C)[C@@H]12 | 104% (inactive) | 84.9% (inactive) | 79.7% (inactive) | 107% (inactive) | 90.5% (inactive) | 90.5% (inactive) | 93.7% (inactive) | 58.8% (inactive) | 58.3% (inactive) | –
14 | NC(=NC1C2CC3CC(C2)CC1C3)Nc1ccc(I)cc1 (stereo not drawn) | 50.3% (inactive) | – | 18.6% (inactive) | 43.5% (inactive) | – | 18% (inactive) | -12.5% (active) | 8.16% (active) | 5.63% (active) | 32.2% (inactive)
15 | O=C(Cn1cccc(Nc2ccccc2)c1=O)Nc1ccccc1 | 121% (inactive) | 104% (inactive) | 91.6% (inactive) | 107% (inactive) | 103% (inactive) | 97.6% (inactive) | 65.6% (inactive) | 105% (inactive) | 110% (inactive) | –
16 | CN1CCN(c2ccc(Nc3c4ccccc4nc4ccccc34)cc2)CC1 | 106% (inactive) | 102% (inactive) | 97.5% (inactive) | 102% (inactive) | 102% (inactive) | 107% (inactive) | 112% (inactive) | 105% (inactive) | 97.5% (inactive) | –
17 | O=C(CCCCC(=O)N/N=C\c1ccccc1O)N/N=C\c1ccccc1O | 75.6% (inactive) | 47.4% (inactive) | 19.3% (inactive) | 40.5% (inactive) | 13.2% (inactive) | 14.7% (inactive) | – | 18.1% (inactive) | 14.6% (inactive) | –
18 | Cn1c(=O)[nH]c(=O)c2nc(CCC(=O)NCCC(=O)O)c(=O)[nH]c21 | 106% (inactive) | 99.5% (inactive) | 86.6% (inactive) | 106% (inactive) | 101% (inactive) | 93.5% (inactive) | 114% (inactive) | 109% (inactive) | 106% (inactive) | –
19 | COc1cccc(-c2nn(C(C)(C)C)cc2-c2ccnc(NCCCNS(=O)(=O)c3ccc(C)cc3)c2)c1 | 108% (inactive) | 103% (inactive) | 85.3% (inactive) | 98.8% (inactive) | 102% (inactive) | 92.8% (inactive) | 94% (inactive) | 94.6% (inactive) | 103% (inactive) | –
20 | c1ccc(CCNc2ncnc3[nH]ncc23)cc1 | 127% (inactive) | 92.7% (inactive) | 62.1% (inactive) | 110% (inactive) | 89.2% (inactive) | 90.4% (inactive) | 104% (inactive) | 95.1% (inactive) | 124% (inactive) | –
21 | Cn1ncc2c(=O)nc3c(-c4ccccc4)n[nH]n3c21 | 112% (inactive) | 99.5% (inactive) | 97.1% (inactive) | 99.5% (inactive) | 116% (inactive) | 74.4% (inactive) | 112% (inactive) | 127% (inactive) | 99.6% (inactive) | –
